In ChEMBL document CHEMBL3988442, “University of Dundee, Small-Polar-MMV Screening Library” (2021):

target: T1, Aspartate--tRNA(Asp/Asn) ligase (Mycobacterium tuberculosis (strain ATCC 25618 / H37Rv)) (UniProt P9WFW3); test: Assay for Asp RNA synthetase-1 from Mycobacterium tuberculosis; assay type: functional; set-up: scale not given: in the data most compounds retested in dose-response had high values; conditions: 30 µM
T1 sequence (whole entry): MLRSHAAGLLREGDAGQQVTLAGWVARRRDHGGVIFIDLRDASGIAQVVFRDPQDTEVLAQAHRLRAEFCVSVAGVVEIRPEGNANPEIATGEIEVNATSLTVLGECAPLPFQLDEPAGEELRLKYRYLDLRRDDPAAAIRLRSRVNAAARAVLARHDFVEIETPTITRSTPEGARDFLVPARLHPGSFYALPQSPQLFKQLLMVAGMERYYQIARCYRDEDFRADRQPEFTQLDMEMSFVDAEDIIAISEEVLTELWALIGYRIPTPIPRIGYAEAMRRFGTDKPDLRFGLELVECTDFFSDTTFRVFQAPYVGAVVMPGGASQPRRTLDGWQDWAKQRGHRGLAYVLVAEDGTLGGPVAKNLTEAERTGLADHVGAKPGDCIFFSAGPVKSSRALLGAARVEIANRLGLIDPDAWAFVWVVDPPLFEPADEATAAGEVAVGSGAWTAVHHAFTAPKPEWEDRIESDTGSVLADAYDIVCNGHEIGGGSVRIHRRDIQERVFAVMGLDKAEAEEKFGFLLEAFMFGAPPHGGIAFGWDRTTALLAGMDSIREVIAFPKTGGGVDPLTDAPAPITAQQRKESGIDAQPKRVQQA

Row | Structure (SMILES) | Percent Effect [%]
1 | CCCC(NC(=O)c1cc(C)n(C2CC2)c1C)c1nnn[nH]1 (stereo not given) | -0.908
2 | O=c1oc(-c2cccs2)nn1CC(O)c1ccc(F)cc1 (stereo not given) | -0.425
3 | CCCOCCN1CCC2(CC1)CC(c1ccccc1)C(=O)N2C (stereo not given) | -5.14
4 | Cc1cc(F)ccc1OC1(C(=O)O)CCN(Cc2ccncc2)CC1 | -3.25
5 | CC(C)(C)OC(=O)NC(C)(C)c1noc(CN2CCCCC2)n1 | -0.448
6 | CCN(CC)c1ccc(-c2nc(-c3cccc(OC)c3OC)no2)cn1 | -4.22
7 | CC(=O)Nc1c(C)cnn1Cc1cc(F)ccc1F | 2.1
8 | Cc1nccn1CCC1CCCCN1C(=O)c1ccc2[nH]nnc2c1 (stereo not given) | 1.02
9 | CCOCCn1nnc(C2(NC(=O)c3ccccc3)CCCC2)n1 | -3.44
10 | O=C1O[C@@H]2CN(Cc3ccccc3)C[C@@H]2N1CCCN1CCOCC1 | -3.37
11 | Cc1cnn(C2CN(CC(O)c3ccc(F)cc3)C2)c1 (stereo not given) | -2.19
12 | COc1ncccc1C(=O)N1CCC(CNC(C)=O)CC1 | 1.83
13 | CCC(=O)NCC(=O)NCc1cc(Br)ccc1OC(F)F | -1.92
14 | CC(C)N1CCC(NCc2cccnc2N(C)C)CC1 | -1.8
15 | CCN1CC2(CCN(CCOCCO)CC2)CC(c2ccccc2)C1=O (stereo not given) | -2.77
16 | O=C(NCCCc1ccncc1)C1CCCN(Cc2ccco2)C1 (stereo not given) | 2.17
17 | Cc1cc(C)n(-c2cc(N3CCN(C(=O)C(C)(C)C)CC3)nc(C)n2)n1 | 0.747
18 | O=S(=O)(Cc1ccccc1F)NCCN1CCOCC1 | -2.93
19 | Cc1cc(NC(=O)Cn2cc(C#N)c(=O)c3cc(Br)ccc32)no1 | -2.42
20 | CC(Sc1nnnn1C1CCOCC1)C(=O)NC1CCCCC1 (stereo not given) | 1.09
